According to PubChem BioAssay AID1159580 (chemical genetic matrix, 2015):
Out of some 5,500 compounds screened, about 2,000 (36%) were called active. Inconclusive results (about 18%) are left out. The list shows a part of the results. A number with no mark means an inactive call. No stated cut-off is given here; in the data, active means normalized growth mostly below about 0.91 (no sharp cut-off); inconclusive means no clear call, values can overlap the other calls; inactive means mostly above about 0.92.

Assay: chemical genetic growth profiling, strain panel (AID 1159580);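 further: tested at 20 µM; growth read once vehicle control cultures reached saturation at 30 °C; 1 = growth at the plate median or of vehicle wells; lower values mean less growth of the strain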
Settings: S. cerevisiae deletion strains, growth OD

NC(=S)N/N=C1/CCCc2ccccc21
normalized growth (locus YAR019C, strain CDC15, hits give low values): 0.923
normalized growth (locus YBL105C, strain PKC1, hits give low values): 0.944
normalized growth (locus YBR135W, strain CKS1, hits give low values): 0.939
normalized growth (locus YBR136W, strain MEC1, hits give low values): 0.909
normalized growth (locus YBR160W, strain CDC28, hits give low values): 0.905
normalized growth (locus YDL017W, strain CDC7, hits give low values): 0.921
normalized growth (locus YDL028C, strain MPS1, hits give low values): 0.924
normalized growth (locus YDL101C, strain DUN1, hits give low values): 0.921
normalized growth (locus YDL108W, strain KIN28, hits give low values): 0.906
normalized growth (locus YDL214C, strain PRR2, hits give low values): 0.805
normalized growth (locus YDR052C, strain DBF4, hits give low values): 0.884 (active)
normalized growth (locus YDR054C, strain cdc34, hits give low values): 0.885
normalized growth (locus YDR226W, strain ADK1, hits give low values): 0.866 (active)
normalized growth (locus YDR477W, strain SNF1, hits give low values): 0.748
normalized growth (locus YER123W, strain YCK3, hits give low values): 0.891
normalized growth (locus YER133W, strain GLC7, hits give low values): 0.802
normalized growth (locus YFL009W, strain cdc4, hits give low values): 0.92
normalized growth (locus YFL029C, strain CAK1, hits give low values): 0.921
normalized growth (locus YFR003C, strain YPI1, hits give low values): 0.913
normalized growth (locus YFR019W, strain FAB1, hits give low values): 0.925
normalized growth (locus YFR028C, strain CDC14, hits give low values): 0.834 (active)
normalized growth (locus YGR040W, strain KSS1, hits give low values): 0.805
normalized growth (locus YGR052W, strain FMP48, hits give low values): 0.746
normalized growth (locus YGR092W, strain DBF2, hits give low values): 0.814
normalized growth (locus YHR030C, strain SLT2, hits give low values): 0.805 (active)
normalized growth (locus YHR079C, strain IRE1, hits give low values): 0.954
normalized growth (locus YHR082C, strain KSP1, hits give low values): 0.935
normalized growth (locus YHR205W, strain SCH9, hits give low values): 0.993
normalized growth (locus YIL147C, strain SLN1, hits give low values): 0.91
normalized growth (locus YJL095W, strain BCK1, hits give low values): 0.934
normalized growth (locus YJL128C, strain PBS2, hits give low values): 0.966
normalized growth (locus YJL157C, strain FAR1, hits give low values): 0.749
normalized growth (locus YJR016C, strain ILV3, hits give low values): 0.896 (active)
normalized growth (locus YJR066W, strain TOR1 (second series), hits give low values): 0.824
normalized growth (locus YJR066W, strain TOR1, hits give low values): 0.765
normalized growth (locus YKL048C, strain ELM1, hits give low values): 0.781 (active)
normalized growth (locus YKL067W, strain YNK1, hits give low values): 0.796
normalized growth (locus YKL101W, strain HSL1, hits give low values): 0.822
normalized growth (locus YKL193C, strain SDS22, hits give low values): 0.922
normalized growth (locus YKL203C, strain TOR2, hits give low values): 0.589 (active)
normalized growth (locus YLR113W, strain HOG1, hits give low values): 1
normalized growth (locus YLR133W, strain CKI1, hits give low values): 0.796
normalized growth (locus YLR403W, strain SFP1, hits give low values): 0.659 (active)
normalized growth (locus YML070W, strain DAK1, hits give low values): 0.914
normalized growth (locus YMR001C, strain CDC5, hits give low values): 0.939
normalized growth (locus YMR205C, strain PFK2 (second series), hits give low values): 0.759
normalized growth (locus YNL006W, strain LST8, hits give low values): 0.978
normalized growth (locus YNL020C, strain ARK1, hits give low values): 0.802
normalized growth (locus YNL161W, strain CBK1, hits give low values): 0.955
normalized growth (locus YNL183C, strain NPR1, hits give low values): 0.735
normalized growth (locus YNL207W, strain RIO2, hits give low values): 0.858 (active)
normalized growth (locus YNL222W, strain SSU72, hits give low values): 0.956
normalized growth (locus YNL307C, strain MCK1 (second series), hits give low values): 0.695
normalized growth (locus YOL078W, strain AVO1, hits give low values): 0.925
normalized growth (locus YOL136C, strain PFK27, hits give low values): 0.922
normalized growth (locus YOR061W, strain CKA2, hits give low values): 0.902
normalized growth (locus YOR119C, strain RIO1, hits give low values): 0.573 (active)
normalized growth (locus YOR231W, strain MKK1, hits give low values): 0.912
normalized growth (locus YOR329C, strain SCD5, hits give low values): 0.965
normalized growth (locus YPL031C, strain PHO85, hits give low values): 0.788
normalized growth (locus YPL153C, strain RAD53, hits give low values): 0.837
normalized growth (locus YPL204W, strain HRR25, hits give low values): 0.872
normalized growth (locus YPL209C, strain IPL1, hits give low values): 0.934
normalized growth (locus YPL256C, strain CLN2, hits give low values): 0.999
normalized growth (locus YPR025C, strain CCL1, hits give low values): 0.937
normalized growth (locus YPR106W, strain ISR1, hits give low values): 0.913
normalized growth (locus YPR111W, strain DBF20, hits give low values): 0.874
normalized growth (strain NNK1, hits give low values): 0.908
normalized growth (strain TSCII, hits give low values): 0.93
